PubChem BioAssay (Tox21)
“And” between values parts separate entries of the source, which are not always exact repeats. Equal values may be shown once. Inconclusive results are not listed. A number with no mark means an inactive call. The source made the active and inactive calls. The call rests on the fitted dose curve.

Experiment: qHTS assay for small molecules that induce genotoxicity in human embryonic kidney cells expressing luciferase-tagged ATAD5 - cell viability (AID 651634); further: nearly all actives have a fitted effect of over 25% in size
Settings: HEK293T ATAD5-luc cells viability, CellTiter-Fluor, 15.5 h; series mostly up to 83.3 µM; activity, negative = cytotoxicity: at the top concentration
Description: National Center for Advancing Translational Sciences [NCATS]
NIH Chemical Genomics Center [NCGC]
U.S. Environmental Protection Agency [EPA]
National Institutes of Environmental Health Sciences [NIEHS]
National Toxicology Program [NTP]
U.S. Food and Drug Administration [FDA]
Enhanced Level of Genome Instability Gene 1 (ELG1; human ATAD5) protein levels increase in response to various types of DNA damage. Using a luciferase reporter-gene tagged with ElG1, a cell-based assay [developed by Kyungjae Myung, NHGRI, NIH] was used to measure the induction of ATAD5 in human embryonic kidney cells (HEK293T). So, increase in luciferase activity can be used to identify the compounds that cause genetic stress. In addition to genotoxicity, these cells were also used to test for cytotoxicity by measuring the protease activity within live cells.
Tox21 Assay Protocol Summary:
For cytotoxicity screening, 2,000 cells in 5 uL/well were dispensed into white, solid-bottom 1536-well plates using a Multidrop Combi (Thermo Scientific) dispenser. Following transfer of 23 nL compound or DMSO vehicle by a pin tool, the plates were incubated 15.5 hr at 37C and 5% CO2. 1 ul CellTiter-Fluor reagent (Promega, Madison, WI) was then added to each plate and following 30 min incubation at 37C, fluorescence intensity was quantified on a ViewLux CCD-based plate reader.
On the % scale 0 is the no-effect control and ±100 the full control effect; potency means the concentration at half of the fitted maximal effect.

Compound	activity, negative = cytotoxicity	Potency
CCOP(=S)(OCC)Oc1cc(C)nc(N(CC)CC)n1	-0.0147%	–
[Cl][Hg][c]1ccccc1	–	19.3 µM (active)
Cc1c([N+](=O)[O-])c(C)c([N+](=O)[O-])c(C(C)(C)C)c1[N+](=O)[O-]	22.3%	–
CCCCCON=O	18.1% [at 95.3 µM]	–
Oc1cc(Cl)cc(Cl)c1	5.36% [at 95.3 µM]	–
Nc1ccc(N=Nc2ccccc2)cc1	–	41.6 µM (active)
Oc1ccc([C@H]2CNCc3c2ccc(O)c3O)cc1O	-11.9%	–
O=S1(=O)OCC2C(CO1)C1(Cl)C(Cl)=C(Cl)C2(Cl)C1(Cl)Cl (stereo not given)	-6.92%	–
O=[N+]([O-])c1cccc2cccc([N+](=O)[O-])c12	-6.75% [at 95.3 µM]	–
Cc1cc(C2CC2)nc(Nc2ccccc2)n1	10.1%	–
Cc1cnc2c(C(=O)O)c(Cl)ccc2c1	-5.75%	–
CSC(C)(C)/C=N/O	11%	–
Nc1nc(N)c(N)c(N)n1	181% [at 95.3 µM]	–
O=S(=O)(O)F	12.6% [at 95.3 µM]	–
CC(C)C(Br)C(=O)NC(N)=O (stereo not given)	1.78%	–
COP(=S)(NC(C)C)Oc1ccc(C)cc1[N+](=O)[O-] (stereo not given)	16.6%	–
Cc1cccc(Cc2cnc[nH]2)c1C	18.2%	–
CCOP(=O)(OCC)Oc1cc(C)nc(C(C)C)n1	-5.4% [at 95.3 µM]	–
c1cc[n+]2c(c1)-c1cccc[n+]1CC2	-1.89%	–
O=C(N[C@H]1N=C(c2ccccc2F)c2cccc3c2N(CC3)C1=O)c1cc2ccccc2[nH]1	-14.9%	–

Compound	activity, negative = cytotoxicity	Potency
CCCC[N+]1(C)CCCC1 (tested in a mixture with another compound)	-2.73% [at 95.3 µM]	–
CCCCn1cc[n+](C)c1.[Cl][Fe-]([Cl])([Cl])[Cl]	-3.84%	–
CCC1(CC)C(=O)N=C(O)NC1=O	16.1%	–
Oc1ccc2[nH]cc(CCCCN3CC=C(c4ccccc4)CC3)c2c1	-13.8%	–
CC1(C)[C@H](/C=C2\CCSC2=O)[C@@H]1C(=O)OCc1coc(Cc2ccccc2)c1	17.6%	–
O=[N+]([O-])c1cc(C(F)(F)F)c(Cl)c([N+](=O)[O-])c1Nc1ncc(C(F)(F)F)cc1Cl	–	30.6 µM (active)
CCC(OC(C)=O)C(CC(C)NC)(c1ccccc1)c1ccccc1 (stereo not given)	-19.3% [at 95.3 µM]	–
CCCN	3.09% [at 95.3 µM]	–
CO/N=C(/C1=NOCCO1)c1ccccc1Oc1ncnc(Oc2ccccc2Cl)c1F	-19.6%	–
N#CSCc1ccccc1	-20.2% [at 95.3 µM]	–
CCC(C)c1cccc(C(C)CC)c1O (stereo not given)	7.99%	–
C=CC(=O)[O][Sn]([CH2]CCC)([CH2]CCC)[CH2]CCC	–	1.09 µM (active)
C[N+]1(C)[C@@H]2CC[C@H]1CC(OC(=O)C(CO)c1ccccc1)C2 (stereo not given in full)	–	inactive
CCOP(=O)(OCC)Oc1nc(Cl)c(Cl)cc1Cl	-16.3%	–
COc1ccc2c3c1O[C@H]1[C@H](O)CC[C@H]4[C@@H](C2)N(C)CC[C@@]341	7.26%	–
CN(C)C(=S)SSC(=S)N(C)C	–	6.68 µM (active) and 26.9 µM (active)
CC(C)C(Nc1ccc(C(F)(F)F)cc1Cl)C(=O)OC(C#N)c1cccc(Oc2ccccc2)c1 (stereo not given)	18.5% [at 95.3 µM]	–
ClC1=C(Cl)[C@]2(Cl)[C@@H]3[C@H]4C[C@H]([C@@H]5O[C@H]45)[C@@H]3[C@@]1(Cl)C2(Cl)Cl	–	inactive
Cc1ccccc1OP(=O)(Oc1ccccc1C)Oc1ccccc1C	11.6% [at 95.3 µM]	–
Oc1ccc(Cl)c(Cl)c1	9.08%	–
